An excerpt weighted towards active compounds, which were near 3.6% of everything screened.
mHTT CaM bind = disrupts binding of mutant huntingtin to calmodulin; P42858; AlphaScreen His-mHTT/GST-CaM binding, luminescence; inhibition, % at 15 µM; 190,000 compounds, 3.6% hits;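 also: 0% = both proteins with DMSO and 100% = one protein alone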
Target sequence (P42858 whole entry, looked up, stated change not applied): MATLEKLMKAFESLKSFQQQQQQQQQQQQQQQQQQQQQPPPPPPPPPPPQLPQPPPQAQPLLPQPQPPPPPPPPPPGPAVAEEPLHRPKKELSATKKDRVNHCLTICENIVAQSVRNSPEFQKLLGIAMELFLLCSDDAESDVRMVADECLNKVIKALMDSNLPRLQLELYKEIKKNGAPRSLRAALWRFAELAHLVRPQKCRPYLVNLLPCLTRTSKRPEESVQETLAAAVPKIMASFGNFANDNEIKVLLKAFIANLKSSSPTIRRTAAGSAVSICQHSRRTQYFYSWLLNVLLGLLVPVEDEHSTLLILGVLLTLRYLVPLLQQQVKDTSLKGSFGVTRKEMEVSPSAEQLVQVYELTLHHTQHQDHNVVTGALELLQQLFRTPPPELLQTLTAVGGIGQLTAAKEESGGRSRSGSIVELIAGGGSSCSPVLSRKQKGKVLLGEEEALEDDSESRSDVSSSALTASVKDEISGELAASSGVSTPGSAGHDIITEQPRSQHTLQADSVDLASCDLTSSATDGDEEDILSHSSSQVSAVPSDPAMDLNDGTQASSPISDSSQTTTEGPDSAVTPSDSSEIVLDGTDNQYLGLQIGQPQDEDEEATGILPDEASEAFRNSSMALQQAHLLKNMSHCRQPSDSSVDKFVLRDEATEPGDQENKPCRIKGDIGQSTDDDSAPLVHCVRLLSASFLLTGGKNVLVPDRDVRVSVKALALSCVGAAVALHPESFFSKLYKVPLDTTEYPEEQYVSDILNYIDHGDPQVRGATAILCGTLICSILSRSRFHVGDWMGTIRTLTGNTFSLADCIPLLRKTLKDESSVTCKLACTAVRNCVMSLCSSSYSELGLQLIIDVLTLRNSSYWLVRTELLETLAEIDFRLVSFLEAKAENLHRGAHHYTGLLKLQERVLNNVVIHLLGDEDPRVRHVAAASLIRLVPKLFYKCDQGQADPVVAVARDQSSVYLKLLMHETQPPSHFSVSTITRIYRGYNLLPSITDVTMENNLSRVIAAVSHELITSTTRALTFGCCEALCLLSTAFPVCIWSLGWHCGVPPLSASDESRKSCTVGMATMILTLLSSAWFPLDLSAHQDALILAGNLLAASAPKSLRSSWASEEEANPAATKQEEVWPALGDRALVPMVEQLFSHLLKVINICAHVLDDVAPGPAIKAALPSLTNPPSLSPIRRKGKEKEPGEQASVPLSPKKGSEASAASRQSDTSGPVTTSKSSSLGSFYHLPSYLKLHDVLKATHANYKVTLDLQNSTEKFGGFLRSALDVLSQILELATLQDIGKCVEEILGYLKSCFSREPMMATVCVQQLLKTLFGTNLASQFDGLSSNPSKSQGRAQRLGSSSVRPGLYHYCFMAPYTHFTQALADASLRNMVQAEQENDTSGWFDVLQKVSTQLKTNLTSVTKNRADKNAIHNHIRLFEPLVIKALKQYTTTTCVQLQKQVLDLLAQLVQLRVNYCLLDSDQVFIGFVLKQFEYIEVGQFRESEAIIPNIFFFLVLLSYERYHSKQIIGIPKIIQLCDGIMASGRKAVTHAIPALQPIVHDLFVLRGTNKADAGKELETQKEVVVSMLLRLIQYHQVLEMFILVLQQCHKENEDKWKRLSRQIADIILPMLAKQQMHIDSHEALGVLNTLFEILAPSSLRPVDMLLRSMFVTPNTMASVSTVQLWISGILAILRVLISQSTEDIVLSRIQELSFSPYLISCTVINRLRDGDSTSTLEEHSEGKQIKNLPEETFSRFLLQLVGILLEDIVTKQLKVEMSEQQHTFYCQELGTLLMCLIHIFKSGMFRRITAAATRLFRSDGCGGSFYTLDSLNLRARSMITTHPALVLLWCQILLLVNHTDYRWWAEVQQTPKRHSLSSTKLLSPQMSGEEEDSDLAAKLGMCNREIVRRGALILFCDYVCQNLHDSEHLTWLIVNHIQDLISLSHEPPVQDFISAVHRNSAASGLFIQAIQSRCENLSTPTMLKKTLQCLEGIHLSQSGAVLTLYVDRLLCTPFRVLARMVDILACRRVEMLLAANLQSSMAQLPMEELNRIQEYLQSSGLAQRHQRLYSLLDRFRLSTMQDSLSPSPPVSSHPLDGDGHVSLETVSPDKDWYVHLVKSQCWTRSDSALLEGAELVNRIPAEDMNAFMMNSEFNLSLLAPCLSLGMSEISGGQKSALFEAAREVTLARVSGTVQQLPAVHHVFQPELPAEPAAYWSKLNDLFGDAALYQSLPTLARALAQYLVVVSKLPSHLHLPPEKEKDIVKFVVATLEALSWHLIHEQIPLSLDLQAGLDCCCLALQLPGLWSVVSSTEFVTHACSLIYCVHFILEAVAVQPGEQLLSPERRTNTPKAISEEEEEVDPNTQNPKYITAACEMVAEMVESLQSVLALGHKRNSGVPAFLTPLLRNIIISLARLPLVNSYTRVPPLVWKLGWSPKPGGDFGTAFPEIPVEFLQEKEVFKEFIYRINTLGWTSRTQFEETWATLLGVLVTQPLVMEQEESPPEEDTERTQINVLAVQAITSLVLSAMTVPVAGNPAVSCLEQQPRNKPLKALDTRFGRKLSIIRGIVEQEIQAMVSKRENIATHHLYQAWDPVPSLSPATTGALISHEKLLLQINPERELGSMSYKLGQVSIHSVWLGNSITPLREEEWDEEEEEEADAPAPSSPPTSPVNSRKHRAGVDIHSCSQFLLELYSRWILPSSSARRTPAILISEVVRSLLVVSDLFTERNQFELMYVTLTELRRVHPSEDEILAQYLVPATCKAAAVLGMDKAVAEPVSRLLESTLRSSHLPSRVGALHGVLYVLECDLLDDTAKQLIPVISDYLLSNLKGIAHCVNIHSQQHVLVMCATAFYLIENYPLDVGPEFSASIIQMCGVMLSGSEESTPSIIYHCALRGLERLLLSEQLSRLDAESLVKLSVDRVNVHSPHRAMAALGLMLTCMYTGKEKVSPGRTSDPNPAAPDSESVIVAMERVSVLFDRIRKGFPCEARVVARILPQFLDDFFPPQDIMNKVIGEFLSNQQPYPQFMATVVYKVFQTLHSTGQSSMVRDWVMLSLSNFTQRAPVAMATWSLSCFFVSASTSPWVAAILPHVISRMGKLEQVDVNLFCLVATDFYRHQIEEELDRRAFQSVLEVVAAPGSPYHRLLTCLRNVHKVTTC
Pf apPOL block = Pf-apPOL DNA polymerase inhibition. inhibition, % at 10 µM. 210,000 compounds, 0.25% hits. Recombinant Pf-apPOL, molecular beacon fluorescence, 1.5 h
Active calls of the source: *; nt = no result shown. Rule as the data show it: active = inhibition above about 50%; inactive = the rest.

SMILES	mHTT CaM bind	Pf apPOL block
Cc1cccc(CN2CCc3nc(N4CCCC4)ncc3C2)c1	83.9*	8.5
O=C1NN(c2ccc(F)cc2)C(=O)/C1=C/c1cccc(Br)c1	70.0*	16.6
CCOc1ccccc1C(=O)N1CCC2(CC1)Nc1ccccc1-n1cccc12	16.4	-3.6
COc1ccc(C2=N/C(=C/c3cccc(Cl)c3Cl)C(=O)O2)cc1	-1.0	-2.8
CCOC1=NN(c2ccc([N+](=O)[O-])cc2)C(=O)/C1=C/c1ccc(Cl)c(Cl)c1	32.0	8.1
Fc1ccc(NCc2nc3ccccc3n2Cc2ccccc2)cc1	50.0*	0.0
Ic1ccc2c(c1)C1C=CCC1C(c1ccncc1)N2 (stereo unspecified)	95.0*	5.8
Cc1c(Cl)cccc1-c1ccc(C=C2C(=O)OC(C)(C)OC2=O)o1	4.0	-224.2
N#CC1=C(N)C(C#N)(C#N)C(c2cccc(F)c2)C2CCCC=C12 (stereo unspecified)	23.0	-2.7
CCN(CC)Cc1c(O)c(CN(CC)CC)c2oc(-c3ccccc3)cc(=O)c2c1O	100.3*	5.0
O=Cc1ccc(-c2ccc(S(=O)(=O)O)cc2)o1	76.5*	-8.2
OC(CN1CCCCC1)Cn1c2ccc(Br)cc2c2cc(Br)ccc21 (stereo unspecified)	nt	-3.9
Cc1ccc(-c2cc(-c3ccccc3)nc(NN)n2)cc1	39.4	-4.1
CN(C)c1ccc(-c2nc3n(n2)C(c2ccccc2)C2=C(CCCC2=O)N3)cc1 (stereo unspecified)	5.3	-6.3
Cc1ccc(-c2noc(C3CCN(CC(=O)Nc4ccc(C)cc4F)CC3)n2)cc1	-9.2	-0.1
CCn1c(C)c(C=O)c2cc([N+](=O)[O-])ccc21	-1.8	-2.7
O=S1(=O)c2ccc(N3CCCC3)cc2Oc2ccccc2CN1Cc1cn(Cc2ccc(Cl)cc2)nn1	-1.6	-4.8
CN1c2cc(C(=O)N3CCc4ccccc4C3)ccc2C(=O)N2CCCCC21 (stereo unspecified)	93.3*	-3.7
O=C(CC1CCCCC1)NCC1CCS(=O)(=O)C1 (stereo unspecified)	-8.5	-0.5
O=C(O)CN(CC(=O)O)S(=O)(=O)c1ccc(F)cc1	0.2	-3.4
Cc1ccc(OCC(=O)N2CCN(c3nc(CN4CCC(C)CC4)cs3)CC2)cc1	15.5	-7.2
COc1ccccc1NC(=O)C1CCCN(C(=O)c2cccc(C)c2)C1 (stereo unspecified)	29.6	-6.3
Brc1ccc2c(c1)C1CC(c3ccco3)=NN1C(c1cccs1)O2 (stereo unspecified)	89.0*	1.2
CN1C(=O)C2CCCCN2c2ccc(C(=O)N3CCN(c4ccc(Cl)cc4)CC3)cc21 (stereo unspecified)	67.8*	1.3
Oc1ccc2c(c1)c(-c1ccccc1)nn2-c1ccccc1	55.0*	-3.0
SMILES	mHTT CaM bind	Pf apPOL block
Cc1ccccc1C(=O)Nc1ccc(N2CCCN(C(=O)C(C)C)CC2)nc1	7.7	-5.0
O=C(NCc1ccccn1)c1cccc(C(=O)NCc2ccccn2)c1	-1.9	-2.7
CN(CC(=O)N1N=C(c2ccc(F)cc2)CC1c1ccc(F)cc1)C(=O)C1CC1 (stereo unspecified)	21.9	-0.6
CN(C)c1ccc(-c2c([C@H]3[C@@H]4C=CCC[C@@]4(C)C(=O)N3Cc3ccccc3)ccc3ccccc23)cc1	50.0	-5.4
O=C1C(=O)N(Cc2csc(-c3ccc(Cl)cc3)n2)c2ccc(Br)cc21	46.0	0.3
Cn1c(C(=O)NC2CC2)cc2c1CCN(Cc1cccc(F)c1)C2	25.7	-4.1
CN(CC(=O)N1CCN(c2ccc(F)cc2)CC1)S(=O)(=O)c1ccc(Cl)cc1	11.7	-3.8
Cc1ccc(S(=O)(=O)N2CCCC(C)(C(=O)NCc3ccccc3)C2)cc1C (stereo unspecified)	-0.2	-5.0
Cc1cccc(Cn2c(CN3CCC(C(=O)NCc4ccco4)CC3)cc3ccccc32)c1	35.9	1.1
CSc1ccc(C2Nc3ccccc3C(=O)N2c2ccc(C)cc2)cc1 (stereo unspecified)	-2.0	-1.9
COc1cc(CCCO)cc(-c2cc(CCCO)cc(OC)c2O)c1O	3.0	-1.6
COc1ccccc1CNS(=O)(=O)c1ccc(F)c(C(=O)Nc2ccc(C)c(Cl)c2)c1	70.0*	0.5
COc1ccc(Nc2ncc3c(n2)CCN(Cc2ccc(N(C)C)cc2)C3)c(OC)c1	35.7	-6.7
CN(C)c1ccc(C2C(C#N)=C(N)N(c3ccc(Br)cc3)C3=C2C(=O)CCC3)cc1 (stereo unspecified)	100.0*	-0.8
O=C(c1ccccc1)N1CCCC(c2ccnc(Nc3ccc(F)cc3)n2)C1 (stereo unspecified)	91.2*	-6.8
COc1ccccc1-c1cc(-c2cc(Cl)ccc2O)n[nH]1	30.2	-5.0
CCCc1cc(C2CCCN2C(=O)NCC(=O)OC)no1 (stereo unspecified)	-7.4	0.8
c1coc(CNc2nc(N3CCOCC3)nc3ccccc23)c1	-4.5	-0.4
Cc1nn2c(=O)/c(=C/c3cn(-c4ccccc4)nc3-c3ccc4c(c3)CC(C)O4)sc2nc1=O (stereo unspecified)	-2.0	5.2
O=C1CC(c2cccs2)Cc2nc(NCc3ccccc3)ncc21 (stereo unspecified)	-4.0	-1.9
COc1ccc(CNC(=O)c2cc3ccccn3c2)cc1	6.8	0.5
COc1ccc(NC(=O)Cn2ccc3c(=O)[nH]ccc32)cc1Cl	24.0	78.1*
Cc1cc(I)cc2c1NC(C(=O)O)C1CC=CC21 (stereo unspecified)	-0.9	1.4
CCOc1ccc(C2C3=C(CCCC3=O)Nc3ccc4ncccc4c32)cc1 (stereo unspecified)	36.0	-1.4
CCCNC(=O)C1CC(=O)N(CCc2c[nH]c3ccc(Cl)cc23)C1 (stereo unspecified)	28.3	-0.3
SMILES	mHTT CaM bind	Pf apPOL block
COc1ccc(OC)c(NC(=O)c2c(NCc3cccnc3)sc3c2CCC3)c1	81.0*	-14.2
Cc1nnsc1C(=O)Nc1nnc(SCc2cn3ccccc3n2)s1	-6.7	-0.6
CCCC(=O)c1cc2c(cc1[N+](=O)[O-])OCCO2	1.1	-4.9
CN(Cc1ccccc1)C(=O)c1cc2n(n1)C(C(F)(F)F)CC(c1ccccc1)N2 (stereo unspecified)	53.0*	23.3
Cc1cc(OCC(=O)Nc2ccc(S(=O)(=O)Nc3ncccn3)cc2)ccc1C(C)C	5.0	3.2
CC(=O)N1CCc2ccccc2C1C(=O)N1CCN(c2cccc(Cl)c2)CC1 (stereo unspecified)	77.9*	-2.8
CC1CN(C(=O)CCCOc2ccccc2)CC(C)O1 (stereo unspecified)	-7.1	1.9
CCCCOc1ccc(N2C(=O)CC(NCc3ccc(S(N)(=O)=O)cc3)C2=O)cc1 (stereo unspecified)	0.4	-2.0
CCN(CC)S(=O)(=O)c1ccc(C(=O)Nc2nnc(-c3ccc(OC)cc3OC)o2)cc1	3.0	-12.3
O=C(O)c1cc2c3c(c1)C1C=CCC1C(c1cccc([N+](=O)[O-])c1)N3CC1CC=CC21 (stereo unspecified)	70.0*	4.3
COc1ccccc1-n1nc(C(=O)N2CCC(Cc3ccccc3)CC2)c2ccccc2c1=O	58.0*	-2.0
OCCN1CCN(C(c2cccs2)c2ccc3cccnc3c2O)CC1 (stereo unspecified)	99.9*	95.5*
Cc1c(Cl)cccc1S(=O)(=O)N1CCCC(C)(C(=O)NCc2ccc(F)cc2)C1 (stereo unspecified)	86.2*	0.2
O=C(NCc1ccccn1)C(=O)Nc1ccccc1Cl	-6.9	-8.1
CC1=C(C(N)=O)C(c2cccc(O)c2)n2nc(SCc3ccccc3)nc2N1 (stereo unspecified)	6.0	-4.8
O=C(CCSc1ccc(F)cc1)Nc1ccc2scnc2c1	-13.1	-6.6
CCCCC(=O)N1CCc2c(c(C(=O)NCc3cccc(C)c3)nn2C)C1	58.7*	1.6
O=C(NC1CCCC1)C1C2C=CC3(CN(Cc4ccccc4)C(=O)C13)O2 (stereo unspecified)	-5.0	-6.5
CCCNC(=O)N1CCC(N2CCN(Cc3ccc(C)cc3)C2=O)CC1	-1.6	0.5
COc1c(Cl)cc(Cl)cc1C1C(C#N)=C(N)Oc2n[nH]c(-c3cccs3)c21 (stereo unspecified)	74.0*	-0.4
Cc1nnc(NC(=O)c2ccc(S(=O)(=O)N(CC(C)C)CC(C)C)cc2)o1	51.0*	-74.4
CC(=O)N1CCCC(COc2ccc(C(=O)N3CCC(C)CC3)cc2)C1 (stereo unspecified)	4.2	5.0
